The values that follow come from PubChem BioAssay (NCATS).

Test [1] has as its target ATP-dependent DNA helicase Q1 (Homo sapiens) (UniProt P46063). Briefly: qHTS Validation Assay for Inhibitors of RecQ-Like Dna Helicase 1 (RECQ1) (AID 2353). In short, it runs like this:
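RECQ1T1 50 nM; forked duplex (20 bp + 30-nt ss tails) 200 nM, ATP 2 mM final; pH 8.0, 2 mM MgCl2, 2.5 ug/ml poly(dI-dC); 15 min compound preincubation; discontinuous kinetic read over 2 h at RT.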
(Quantitative high-throughput screening tests each substance at several concentrations.)

Test [2] deals with RecQ-like DNA helicase BLM (Homo sapiens) (UniProt P54132). Briefly: qHTS Validation Assay for Inhibitors of Bloom's syndrome helicase (BLM) (AID 2364). In short, it runs like this:
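BLM 50 nM in 25 mM Tris-HCl pH 8.0, 5 mM NaCl, 2 mM MgCl2, 1 mM DTT, 0.01% Tween-20, 2.5 ug/ml poly(dI-dC); 15 min cpd preinc, RT. Start: 200 nM forked DNA + 2 mM ATP (final). TAMRA read, 2 reads 2 h apart.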

Test [3] can be described thus: Cytometric Cell-Based qHTS for Inhibitors of the mTORC1 Signaling Pathway in MEF (Tsc2-/-, p53-/-) Cells (AID 2660).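 Note: Tsc2 and p53 null MEFs carrying empty vector with compound for 24 h; percent of cells above a phospho-rpS6 to PI ratio cutoff in each well; series mostly up to about 38 µM.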 In short, it runs like this: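 Percent of cells positive for normalized phospho-S6 staining is reported, with the cutoff set from rapamycin (7.5 nM) versus DMSO wells. Tsc2-/-, p53-/- MEFs received compound for 24 hrs.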
Test [4] can be described thus: High Content Imaging Cell-Based qHTS for Inhibitors of the mTORC1 Signaling Pathway in MEF Cells (AID 2667). Note: potency is the fitted concentration of half-maximal effect. In a few lines: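 Fixed-cell imaging of phospho-S6 (Ser235/236, Alexa-488) after 24 hrs of compound treatment at 37 degree Celsius. Signal was normalized to Hoechst, and thresholds from the highest and lowest wells split cells into % active versus % non-active.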

A short description of test [5]: Cytometry Cell-Based qHTS for Inhibitors of the mTORC1 Signaling Pathway in MEF cells (AID 2668). Note: potency is the fitted concentration of half-maximal effect. In short, it runs like this:
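In MEFs grown in DMEM + 10% FBS, a 24 hrs compound exposure preceded imaging of phospho-rpS6 Ser235/236 by laser-scanning cytometry.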

Test [6] is described as follows: Validation screen for inhibitors of Lassa infection (AID 463096; calls by dose curve; note: potency is the fitted concentration of half-maximal effect).
Test [7] is described as follows: Validation screen for small molecules that induce DNA re-replication in MCF 10A normal breast cells (AID 463097). Note: nearly all actives have a fitted effect of over 60% in size. Note: potency is the fitted concentration of half-maximal effect. In short, it runs like this: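 Following 48 hr compound incubation (37 C, 5% CO2), MCF 10A cells receive Hoechst for 40 min at 37 C. Nuclei are then scanned (excitation 405 nm, emission 500-530 nm) for total fluorescence intensity.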
Test [8] addresses Ubiquitin carboxyl-terminal hydrolase 2 (Homo sapiens) (UniProt O75604). The test is described as follows: qHTS Validation Assay for Inhibitors of Ubiquitin-specific Protease USP2a Using CHOP2 as the Reporter (AID 463106). In a few lines: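 Inhibition is expressed relative to NEM as the full-inhibition control, with concentration-response curves classed by fit quality, magnitude and activity. Enzyme (USP2 core, 10nM) meets 25nM Ub-CHOP2 after compound preincubation; readings are taken at 60min.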

The nature of test [9]: qHTS Validation Assay to Find Inhibitors of Chronic Active B-Cell Receptor Signaling (AID 485345; active = well fitted curve in the direction sought with a large enough effect in the main read-out, with a control signal flat, not every such curve was filed as active). In a few lines:
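TMD8 ABC-DLBCL cells with dox-inducible green luciferase–IκBα fusion and red native luciferase; compounds 46 uM–3 nM, 4 h at 37C with doxycycline in 0.5% FBS IMDM. Green/red ratio normalized to basal and 10 uM MG-132.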

Test [10] addresses Beta-2 adrenergic receptor (Homo sapiens) (UniProt P07550). The test is described as follows: qHTS validation assay of beta-arrestin-biased ligands of beta2-adrenergic receptor (AID 485366). In short, it runs like this: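 Screening used a titration range of up to 46 microM in a beta-arrestin recruitment Tango luciferase assay. Cells in 1% FBS medium were treated 18 hr at 37 degrees C, and luminescence was normalized to %Activity.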

The target in test [11] is ATP-dependent 6-phosphofructokinase (Trypanosoma brucei brucei) (UniProt O15648). The test is described as follows: qHTS Validation Assay to Find Inhibitors of T. brucei phosphofructokinase (AID 485368). In a few lines:
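PFK-generated ADP was measured after 45 min at room temperature using ADP-Glo. The reaction contained 0.5 mM F6P and 0.1 mM ATP.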

Test [12] can be described thus: Quantitative high throughput screen for delayed death inhibitors of the malarial parasite plastid, 96 hour incubation (AID 488745). Note: nearly all actives have a fitted effect of over 70% in size. Note: potency is the fitted concentration of half-maximal effect. In a few lines: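 Decreased firefly luciferase luminescence indicates inhibited growth of reporter-integrated P. falciparum after two generations (96 h, 37 C, 5% CO2). Infected erythrocytes at 0.1% parasitemia, 2% hematocrit, in Albumax-supplemented RPMI 1640.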

A short description of test [13]: Quantitative high throughput screen for delayed death inhibitors of the malarial parasite plastid, 48 hour incubation (AID 488752). Note: nearly all actives have a fitted effect of over 65% in size. Note: potency is the fitted concentration of half-maximal effect. In short, it runs like this: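 One-generation (48 h) growth assay: a decrease in luciferase signal from an integrated reporter in P. falciparum-infected red cells (0.1% parasitemia, 2% hematocrit) after compound exposure at 37 C indicates parasite inhibition.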

In test [14] the target is Thioredoxin reductase 1, cytoplasmic (Rattus norvegicus) (UniProt O89049). Briefly: qHTS Assay for Substrates of Mammalian Selenoprotein Thioredoxin Reductase 1 (TrxR1) (AID 488772).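 Note: series mostly up to about 57 µM; a drop in NADPH fluorescence below the no-compound background marks a TrxR1 substrate.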 In short, it runs like this: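 In this dual-purpose format, potential substrates are identified from the first fluorescence read after selenite addition, not from the 8-minute delta. Rat enzyme is preincubated with NADPH and then with compound at ~22 deg C.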

The target is the same in test [15]. The test is described as follows: qHTS Assay for Inhibitors of Mammalian Selenoprotein Thioredoxin Reductase 1 (TrxR1) (AID 488773). Note: nearly all actives have a fitted effect of over 40% in size. Note: potency is the fitted concentration of half-maximal effect. Particulars: Potency: inhibition. In short, it runs like this:
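Inhibition is scored from the loss of NADPH fluorescence between first and last reads of an 8-min kinetic run. Selenite (400 uM) was the substrate, added after 15 min compound preincubation at room temperature.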

Test [16] concerns the target Flap endonuclease 1 (Homo sapiens) (UniProt P39748). The test is described as follows: qHTS Validation Assay for the Inhibitors of Human Flap endonuclease 1 (FEN1) (AID 488816). Note: potency is the fitted concentration of half-maximal effect. In short, it runs like this:
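Steps: add FEN1 (10 nM reagent) or buffer only; pin compounds; hold 15 min at room temperature; start with substrate, 50 nM final; read at 0 and 15 min; correct, normalize and fit a four-parameter Hill curve.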

Test [17] has as its target M-phase phosphoprotein 8 (Homo sapiens) (UniProt Q99549). The test is described as follows: qHTS Validation Assay for Inhibitors for MPP8 Chromodomain Interactions with Methylated Histone Tails (AID 488949). Note: nearly all actives have a fitted effect of over 55% in size. Note: potency is the fitted concentration of half-maximal effect. In a few lines:
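Chemiluminescent proximity assay: histidine-tag capture via nickel acceptor beads, biotin peptide via streptavidin donor beads. Protein and peptide each at 50 nM, pH 7.4, with 30 min incubations at room temperature for complex formation, compound exposure and bead binding.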

In test [18] the target is Methanococcus maripaludis chaperonin (MmCpn) (UniProt Q6LX38). Briefly: High-Throughput Screening for Modulators of Cytosolic Chaperonin Activity: MmCpn Primary Screen (AID 488978). In short, it runs like this:
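HTRF readout (320 nm excitation, 590/665 nm emission) of ADP generated by 50 nM MmCpn hydrolysing 30 uM ATP during 10 min at 37C; compound preincubated 5 min RT.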

Test [19] concerns the target Transient receptor potential cation channel subfamily V member 1 (Homo sapiens) (UniProt Q8NER1). The test is described as follows: HTS Assay for Compounds that Act as Enhancers of the Vanilloid Receptor 1 (AID 488979). In a few lines:
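TRPV1-expressing cells loaded with Fluo-8 calcium dye; compounds added and calcium influx read kinetically for 3 min (agonist phase), then capsaicin at EC20 added and read 2 min more for enhancement. Fluorescence ex 480/em 520 nm.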

The target of test [20] is Chromobox protein homolog 1 (Homo sapiens) (UniProt P83916). Briefly: qHTS Validation Assay for Inhibitors of HP1-beta Chromodomain Interactions with Methylated Histone Tails (AID 488953). Note: nearly all actives have a fitted effect of over 50% in size. Note: potency is the fitted concentration of half-maximal effect. In short, it runs like this: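 AlphaScreen proximity signal from streptavidin donor and nickel chelate acceptor beads (final 10 ug/mL) after 30 min dark incubation. Compounds had 30 min at room temperature with preformed complex of 50 nM HP1-beta and 50 nM b-H3(1-18)K9me3 in PBS pH 7.4 with 0.01% Tween-20.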

Records with an inconclusive call do not appear. The source made the active and inactive calls. Unless noted, calls come from the whole dose curve; as a rule, active = well fitted curve in the direction sought with a large enough effect; inconclusive = small, poorly fitted or top-dose-only effect, or another doubt; inactive = no such curve, though single readings can be large; an effect the other way counts as inactive or inconclusive.

Chain of Ubiquitin carboxyl-terminal hydrolase 2 (Homo sapiens) (O75604 whole entry, looked up): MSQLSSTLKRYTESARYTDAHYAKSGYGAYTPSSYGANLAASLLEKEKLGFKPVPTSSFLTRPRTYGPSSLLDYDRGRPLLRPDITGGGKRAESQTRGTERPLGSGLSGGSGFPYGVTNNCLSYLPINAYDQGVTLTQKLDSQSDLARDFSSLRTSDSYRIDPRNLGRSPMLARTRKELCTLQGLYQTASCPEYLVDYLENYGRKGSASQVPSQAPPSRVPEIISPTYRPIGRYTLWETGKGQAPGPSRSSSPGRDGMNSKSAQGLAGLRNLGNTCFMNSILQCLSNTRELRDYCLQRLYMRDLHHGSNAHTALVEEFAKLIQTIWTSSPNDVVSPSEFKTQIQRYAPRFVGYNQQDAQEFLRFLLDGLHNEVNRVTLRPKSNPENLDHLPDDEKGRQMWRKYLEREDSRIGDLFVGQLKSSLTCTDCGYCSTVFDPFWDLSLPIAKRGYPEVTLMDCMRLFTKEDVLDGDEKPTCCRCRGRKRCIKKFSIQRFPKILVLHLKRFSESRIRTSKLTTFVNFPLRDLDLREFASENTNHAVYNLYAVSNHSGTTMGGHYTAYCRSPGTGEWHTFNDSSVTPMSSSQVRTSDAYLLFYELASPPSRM
Chain of Methanococcus maripaludis chaperonin (MmCpn) (Q6LX38 1-543): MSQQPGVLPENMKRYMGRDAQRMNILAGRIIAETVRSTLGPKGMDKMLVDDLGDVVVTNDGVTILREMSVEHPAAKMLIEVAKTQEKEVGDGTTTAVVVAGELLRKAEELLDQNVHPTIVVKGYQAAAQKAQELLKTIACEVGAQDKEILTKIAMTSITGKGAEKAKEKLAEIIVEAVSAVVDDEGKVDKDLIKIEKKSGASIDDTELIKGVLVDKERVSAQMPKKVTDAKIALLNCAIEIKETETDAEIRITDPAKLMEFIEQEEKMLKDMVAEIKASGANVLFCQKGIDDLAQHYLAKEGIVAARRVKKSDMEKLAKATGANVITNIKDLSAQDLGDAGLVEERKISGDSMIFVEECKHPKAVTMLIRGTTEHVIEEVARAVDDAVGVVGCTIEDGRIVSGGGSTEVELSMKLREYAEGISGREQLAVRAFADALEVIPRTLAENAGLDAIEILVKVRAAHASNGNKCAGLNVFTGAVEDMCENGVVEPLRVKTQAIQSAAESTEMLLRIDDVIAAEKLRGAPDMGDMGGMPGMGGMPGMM
Chain of Thioredoxin reductase 1, cytoplasmic (Rattus norvegicus) (O89049 whole entry, looked up): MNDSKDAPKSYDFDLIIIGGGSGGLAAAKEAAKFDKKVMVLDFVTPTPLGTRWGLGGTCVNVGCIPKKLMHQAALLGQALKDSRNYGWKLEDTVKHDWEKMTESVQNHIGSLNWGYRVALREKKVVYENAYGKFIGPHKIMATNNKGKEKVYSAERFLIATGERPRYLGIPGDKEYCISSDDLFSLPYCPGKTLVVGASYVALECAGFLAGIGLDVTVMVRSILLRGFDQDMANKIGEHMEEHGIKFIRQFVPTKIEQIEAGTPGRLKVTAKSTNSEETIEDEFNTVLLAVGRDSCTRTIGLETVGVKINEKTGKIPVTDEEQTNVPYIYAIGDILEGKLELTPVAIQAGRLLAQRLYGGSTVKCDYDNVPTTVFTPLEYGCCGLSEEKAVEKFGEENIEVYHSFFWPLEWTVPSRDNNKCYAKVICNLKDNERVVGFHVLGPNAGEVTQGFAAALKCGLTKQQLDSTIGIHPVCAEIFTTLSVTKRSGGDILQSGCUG
Chain of Transient receptor potential cation channel subfamily V member 1 (Homo sapiens) (Q8NER1 whole entry, looked up): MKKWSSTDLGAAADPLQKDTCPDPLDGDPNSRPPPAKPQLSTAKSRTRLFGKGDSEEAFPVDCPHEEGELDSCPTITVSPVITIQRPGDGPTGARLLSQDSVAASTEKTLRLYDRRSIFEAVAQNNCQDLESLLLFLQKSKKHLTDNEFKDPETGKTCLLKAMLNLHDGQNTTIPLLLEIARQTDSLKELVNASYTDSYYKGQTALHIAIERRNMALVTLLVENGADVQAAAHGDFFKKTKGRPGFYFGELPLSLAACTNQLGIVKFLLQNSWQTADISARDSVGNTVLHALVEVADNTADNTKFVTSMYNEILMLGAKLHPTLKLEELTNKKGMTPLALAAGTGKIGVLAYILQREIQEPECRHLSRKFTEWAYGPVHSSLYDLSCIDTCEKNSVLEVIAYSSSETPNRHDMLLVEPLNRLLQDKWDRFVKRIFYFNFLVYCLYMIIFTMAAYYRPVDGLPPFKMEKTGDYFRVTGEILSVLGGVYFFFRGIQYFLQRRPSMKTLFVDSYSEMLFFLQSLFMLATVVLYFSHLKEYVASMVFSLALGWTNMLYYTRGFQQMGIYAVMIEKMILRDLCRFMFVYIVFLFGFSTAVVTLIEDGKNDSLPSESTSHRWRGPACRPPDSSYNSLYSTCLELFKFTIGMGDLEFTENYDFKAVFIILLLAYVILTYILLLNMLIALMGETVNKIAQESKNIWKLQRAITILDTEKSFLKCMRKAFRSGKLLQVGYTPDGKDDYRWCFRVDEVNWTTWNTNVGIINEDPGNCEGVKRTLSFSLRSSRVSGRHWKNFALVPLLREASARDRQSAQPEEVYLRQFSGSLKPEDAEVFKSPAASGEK
Chain of Flap endonuclease 1 (Homo sapiens) (P39748 whole entry, looked up): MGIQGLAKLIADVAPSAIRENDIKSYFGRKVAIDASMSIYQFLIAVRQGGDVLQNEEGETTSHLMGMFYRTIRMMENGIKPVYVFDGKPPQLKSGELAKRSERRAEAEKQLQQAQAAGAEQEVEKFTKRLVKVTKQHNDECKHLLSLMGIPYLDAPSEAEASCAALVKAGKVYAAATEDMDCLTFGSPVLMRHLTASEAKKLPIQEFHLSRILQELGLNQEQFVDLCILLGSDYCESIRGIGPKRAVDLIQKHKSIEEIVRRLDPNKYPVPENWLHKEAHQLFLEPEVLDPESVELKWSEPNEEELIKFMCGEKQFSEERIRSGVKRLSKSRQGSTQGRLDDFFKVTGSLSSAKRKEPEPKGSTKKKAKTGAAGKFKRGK
Chain of RecQ-like DNA helicase BLM (Homo sapiens) (P54132 whole entry, looked up): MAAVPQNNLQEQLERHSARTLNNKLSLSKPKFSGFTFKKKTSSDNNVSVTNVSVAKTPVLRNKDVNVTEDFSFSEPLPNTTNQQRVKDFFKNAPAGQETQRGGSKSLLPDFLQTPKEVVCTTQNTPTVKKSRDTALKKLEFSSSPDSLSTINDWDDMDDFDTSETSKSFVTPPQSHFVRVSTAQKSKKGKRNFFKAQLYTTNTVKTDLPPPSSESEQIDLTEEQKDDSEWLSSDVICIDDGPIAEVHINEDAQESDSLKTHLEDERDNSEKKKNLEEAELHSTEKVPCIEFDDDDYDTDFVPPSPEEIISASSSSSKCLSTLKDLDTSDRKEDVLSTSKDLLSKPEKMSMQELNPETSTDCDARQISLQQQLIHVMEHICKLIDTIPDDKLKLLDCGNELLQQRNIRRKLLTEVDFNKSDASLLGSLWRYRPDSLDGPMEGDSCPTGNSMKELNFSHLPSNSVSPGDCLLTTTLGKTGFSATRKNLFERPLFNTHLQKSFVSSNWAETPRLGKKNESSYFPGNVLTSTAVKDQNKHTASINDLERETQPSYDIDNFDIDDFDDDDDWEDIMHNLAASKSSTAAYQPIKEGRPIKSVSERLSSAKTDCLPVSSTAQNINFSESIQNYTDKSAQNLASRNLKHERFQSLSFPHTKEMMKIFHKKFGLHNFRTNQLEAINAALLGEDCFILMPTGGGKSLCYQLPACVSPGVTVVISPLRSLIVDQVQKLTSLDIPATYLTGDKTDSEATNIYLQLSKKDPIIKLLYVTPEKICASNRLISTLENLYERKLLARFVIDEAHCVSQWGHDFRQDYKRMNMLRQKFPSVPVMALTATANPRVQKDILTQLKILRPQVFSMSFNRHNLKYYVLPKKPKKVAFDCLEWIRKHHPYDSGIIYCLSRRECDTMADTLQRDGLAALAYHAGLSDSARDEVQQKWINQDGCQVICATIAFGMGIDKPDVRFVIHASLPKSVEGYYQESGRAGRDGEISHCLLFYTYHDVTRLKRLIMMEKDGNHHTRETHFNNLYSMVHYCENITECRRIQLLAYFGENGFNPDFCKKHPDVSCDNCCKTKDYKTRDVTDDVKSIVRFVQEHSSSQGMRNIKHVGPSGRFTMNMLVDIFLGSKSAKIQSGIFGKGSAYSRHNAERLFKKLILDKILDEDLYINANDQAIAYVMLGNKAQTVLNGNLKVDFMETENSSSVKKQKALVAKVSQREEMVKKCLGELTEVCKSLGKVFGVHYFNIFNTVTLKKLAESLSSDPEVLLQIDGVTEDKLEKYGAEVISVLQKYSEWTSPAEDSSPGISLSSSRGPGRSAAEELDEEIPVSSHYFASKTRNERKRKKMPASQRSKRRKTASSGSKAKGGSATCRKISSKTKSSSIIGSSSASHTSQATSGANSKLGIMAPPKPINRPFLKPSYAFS
Chain of ATP-dependent 6-phosphofructokinase (Trypanosoma brucei brucei) (O15648 whole entry, looked up): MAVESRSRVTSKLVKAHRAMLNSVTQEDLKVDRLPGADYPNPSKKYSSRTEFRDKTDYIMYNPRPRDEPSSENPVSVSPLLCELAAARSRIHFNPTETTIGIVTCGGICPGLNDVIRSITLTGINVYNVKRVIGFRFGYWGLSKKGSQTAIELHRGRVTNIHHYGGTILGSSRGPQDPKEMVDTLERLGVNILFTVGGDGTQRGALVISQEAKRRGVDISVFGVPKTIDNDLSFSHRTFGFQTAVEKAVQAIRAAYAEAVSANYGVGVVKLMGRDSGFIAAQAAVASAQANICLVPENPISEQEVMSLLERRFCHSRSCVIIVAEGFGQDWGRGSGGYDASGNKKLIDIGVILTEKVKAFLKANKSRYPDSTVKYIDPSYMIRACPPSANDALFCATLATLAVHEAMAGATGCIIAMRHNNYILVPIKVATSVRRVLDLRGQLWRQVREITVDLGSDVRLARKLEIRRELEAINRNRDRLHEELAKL
Chain of Chromobox protein homolog 1 (Homo sapiens) (P83916 whole entry, looked up): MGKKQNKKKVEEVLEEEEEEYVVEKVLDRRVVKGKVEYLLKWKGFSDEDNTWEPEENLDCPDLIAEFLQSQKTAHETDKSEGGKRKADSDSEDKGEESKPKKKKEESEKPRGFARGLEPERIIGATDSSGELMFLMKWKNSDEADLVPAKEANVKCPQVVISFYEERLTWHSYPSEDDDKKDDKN

With `c1ccc(C2CC2)c(OCC2=NCCN2)c1`, the outcome in [1], in test [3], in test [9], in test [10], in test [14] and in [18] was inactive. Also, the outcome in test [19] was inactive. Besides, the Potency entry in test [2], in test [4], in test [5], in [6], in test [7] and in test [8] was “inactive” in each case. In addition, the Potency entry in [11], in [12], in [13], in test [15], in test [16] and in test [17] was “inactive” in each case.

For the compound `c1ccc2c(c1)OCC(C1=NCCN1)O2` (stereo unspecified), the compound was called inactive in test [1], in test [10], in test [14], in [18] and in test [19]. Further, the Potency in [4] was 6.56 µM (active); in test [5], 4.65 µM (active); in [6], 20 µM (active); in [7], 7.94 µM (active); in test [15], 7.52 µM (active). The Potency result in test [8], in test [12], in [13], in test [16], in [17] and in [20] was “inactive” in each case.

Take `Cc1ncc(CNC(=O)N(CCCl)N=O)c(N)n1`: the outcome in test [1], in [3], in [9], in test [10], in test [14] and in [18] was inactive. In addition, the outcome in test [19] was inactive. The Potency entry in test [4], in test [5], in [6], in test [7], in test [8] and in test [11] was “inactive” throughout. The Potency result in [12], in test [13], in test [15], in [16], in test [17] and in test [20] was “inactive” each time.

Regarding `NCC(CC(=O)O)c1ccc(Cl)cc1` (stereo unspecified), the outcome in test [1], in test [3], in test [9], in test [10], in test [14] and in test [18] was inactive. Besides, the outcome in [19] was inactive. Further, the Potency result in [4], in [5], in test [6], in test [7], in test [8] and in test [12] was “inactive” each time. Besides, the Potency entry in test [13], in [15], in [16], in [17] and in test [20] was “inactive” in each case.

Turning to `Fc1ccc(C(OCCN2CCN(CCCc3ccccc3)CC2)c2ccc(F)cc2)cc1`, the call in test [1], in test [10], in test [14], in test [18] and in [19] was inactive. Also, the Potency in test [5] is 18.5 µM (active); in test [7], 12.6 µM (active); in test [17] it was 15.8 µM (active); in test [20], 39.8 µM (active). The Potency entry in test [8], in test [11], in [12], in test [15] and in test [16] was “inactive” throughout.

In the case of `O=c1[nH]c2ccccc2n1C1CCN(CCCC(c2ccc(F)cc2)c2ccc(F)cc2)CC1`, the outcome in [1], in test [10], in test [14], in test [18] and in [19] was inactive. In addition, the Potency is 16.5 µM (active) in test [4], 10.4 µM (active) in test [12], 22.4 µM (active) in test [17] and 35.5 µM (active) in test [20]. For the same compound, the Potency result in test [8], in test [11], in [15] and in test [16] was “inactive” throughout.

`CNCC(O)c1ccc(O)cc1` (stereo unspecified): the compound was called inactive in test [1], in test [3], in [9], in test [10], in [14] and in test [18]. Moreover, in test [19], the outcome was inactive. The Potency entry in test [4], in test [5], in test [6], in [7], in test [8] and in [11] was “inactive” in each case. In addition, the Potency result in test [12], in test [13], in test [16], in [17] and in [20] was “inactive” in each case.

On to `N#CC(C#N)=Cc1ccc(O)c(O)c1`, for which the result in [1], in test [3], in [9], in test [10], in test [14] and in [18] was inactive. Moreover, the result in [19] was inactive. In addition, the Potency result in [4], in test [5], in [6], in [7], in [8] and in test [13] was “inactive” throughout. Besides, the Potency in test [15] is 16.8 µM (active); in test [16], 18.9 µM (active).

`CN1C[C@H](CNC(=O)OCc2ccccc2)C[C@@H]2c3cccc4c3c(cn4C)C[C@H]21`: the result in test [1], in test [10], in [14] and in test [18] was inactive. Also, the Potency result in test [4], in test [5], in [8], in test [11], in test [15] and in [16] was “inactive” each time. For the same compound, the Potency result in test [17] is “inactive”. Moreover, the Potency is 15.8 µM (active) in test [7], 3.29 µM (active) in [12], 7.38 µM (active) in test [13] and 44.7 µM (active) in test [20].

With `Cc1ccc(S(=O)(=O)N[C@@H](CCCCN)C(=O)CCl)cc1`, the call in test [1], in test [3], in test [10], in [14], in test [18] and in [19] was inactive. For the same compound, the Potency entry in test [2], in test [4], in test [5], in [6], in test [7] and in [8] was “inactive” in each case. Further, the Potency result in test [13], in test [17] and in test [20] was “inactive” throughout.

As for `CC(C)NCC(O)COc1cccc2[nH]ccc12` (stereo unspecified), the Potency result in test [2] and in test [6] was “inactive” throughout.

As for `CCn1cc(C(=O)O)c(=O)c2ccc(C)nc21`, the compound was classed as inactive in test [1] and in test [19]. Also, the Potency entry in test [6], in [7], in [12], in test [13] and in test [17] was “inactive” throughout.
